Measured values: PubChem BioAssay (NCI)
Compounds without any hit were thinned out: in the full panel of roughly 83,000, 20% have a hit.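 Treatment: one concentration, 48 hours, 96-well format. Scoring: percent growth, with anything below 10 considered active.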 The source made the active and inactive calls.

Tests used:
Assay in all cases: NCI-60 one-dose screen, 48 h (100 = growth as untreated, 0 = no growth, -100 = all killed)
Conditions in all cases: 10 µM unless noted
[1] = system: NCI-H23 lung
[2] = system: NCI-H226 lung
[3] = system: NCI-H322M lung
[4] = system: HOP-62 NSCLC
[5] = system: NCI-H460 lung
[6] = system: HOP-92 NSCLC
[7] = system: NCI-H522 lung
[8] = system: A549/ATCC NSCLC
[9] = system: 786-0 renal
[10] = system: COLO 205 colon
[11] = system: DU-145 prostate
[12] = system: K-562 leukemia
[13] = system: MALME-3M melanoma
[14] = system: MDA-MB-231 breast
[15] = system: RXF 393 renal
[16] = system: SF-268 CNS
[17] = system: SF-295 CNS
[18] = system: SF-539 CNS
[19] = system: UACC-257 melanoma
[20] = system: M14 melanoma

Measured: growth

CCN(CC)CC(=O)Nc1c(C)cccc1C
inactive: [1] 106% | [2] 92.9% | [3] 90.2% | [4] 106% | [5] 112% | [6] 104% | [7] 101% | [8] 104% | [9] 95.4% | [10] 115% | [11] 121% | [12] 99.8% | [13] 93.3% | [14] 108% | [15] 102% | [16] 108% | [17] 89.8% | [18] 104% | [19] 108% | [20] 100%

Fc1ccc(/C=N/n2c(-c3cc(Cl)cc(Cl)c3Cl)nn(CNc3ccc(Cl)nn3)c2=S)cc1
inactive: [1] 86.3% | [2] 97.1% | [3] 94.9% | [4] 82.4% | [5] 112% | [6] 49.5% | [7] 82.8% | [8] 99.3% | [9] 85.5% | [10] 100% | [11] 121% | [12] 85.8% | [13] 103% | [14] 83.3% | [15] 97% | [16] 105% | [17] 121% | [18] 97.6% | [19] 98.1% | [20] 85.6%

CC(=O)Nc1ccc([I+]c2ccc([N+](=O)[O-])cc2)cc1
inactive: [1] 84.6% | [2] 79.9% | [3] 94.8% | [4] 96.4% | [5] 104% | [6] 90.5% | [7] 46.5% | [8] 98.9% | [9] 98.3% | [10] 63.4% | [11] 107% | [12] 69.3% | [13] 43.6% | [14] 113% | [15] 129% | [16] 99.4% | [17] 118% | [18] 101% | [19] 90.4% | [20] 83%

O=C(Nc1ccc(-n2ccc3c(NC(=O)c4ccccc4)nccc32)cc1)c1cccc(C(F)(F)F)c1
active: [5] 2.21% | [15] -8.11%
inactive: [1] 50% | [2] 63.9% | [3] 48.8% | [4] 46.2% | [6] 47.4% | [7] 12.2% | [8] 13% | [9] 18.3% | [10] 35.8% | [11] 45.2% | [12] 15.3% | [13] 44.3% | [14] 51.4% | [16] 26.9% | [17] 11.3% | [18] 16.8% | [19] 44.4% | [20] 27.6%

O=C1c2ccccc2OC=C(c2ccccc2)N1CCCCN1CCCCC1
inactive: [1] 67.2% | [2] 84.3% | [3] 91.2% | [4] 38.1% | [5] 46.7% | [6] 40.2% | [7] 25% | [8] 46.8% | [9] 95.4% | [11] 48.6% | [12] 15.6% | [13] 67.8% | [14] 73.8% | [15] 95.7% | [16] 55.5% | [17] 79.3% | [18] 95.7% | [19] 66.7% | [20] 68%
active: [10] -33.6%

O=C(O)c1ccc(-n2cc(/C=N/Nc3ccc(F)cc3)c(-c3cccc(C(F)(F)F)c3)n2)cc1
inactive: [1] 81% | [2] 92.5% | [3] 76.5% | [4] 96.1% | [5] 81.6% | [6] 95.9% | [7] 36.3% | [8] 65.7% | [9] 79.9% | [10] 105% | [11] 81.6% | [12] 11.1% | [13] 88.2% | [14] 87.8% | [15] 101% | [16] 67% | [17] 54% | [18] 75.6% | [19] 91.2% | [20] 51.3%

CCCCCCCCCCCC(=O)OCCNC(=O)C[n+]1ccccc1
inactive: [1] 107% | [2] 98.7% | [3] 99.4% | [4] 102% | [5] 120% | [6] 68.7% | [7] 102% | [8] 104% | [9] 112% | [10] 105% | [11] 131% | [12] 117% | [13] 96.3% | [14] 99.6% | [15] 110% | [16] 104% | [17] 78.7% | [18] 105% | [19] 106% | [20] 102%

CCOC(=O)C1CSC(C)(C(=O)OCC)N1 (stereo not given)
inactive: [1] 99.5% | [2] 95.5% | [3] 104% | [4] 90.6% | [5] 106% | [6] 84.7% | [7] 76.7% | [8] 98.9% | [9] 90.8% | [10] 105% | [11] 108% | [12] 103% | [13] 98.4% | [14] 107% | [15] 115% | [16] 106% | [17] 106% | [18] 104% | [19] 111% | [20] 98.7%

CCCCOc1c(N)cccc1C(=O)OCCN(CC)CC
inactive: [1] 97.1% | [2] 99.8% | [3] 80.7% | [4] 104% | [5] 105% | [6] 95.7% | [7] 76.5% | [8] 97.4% | [9] 102% | [10] 109% | [11] 103% | [12] 80.4% | [13] 100% | [14] 99.3% | [15] 100% | [16] 95.1% | [17] 103% | [18] 104% | [19] 100% | [20] 99.5%

CSc1ccc(C(=O)C[n+]2cccc(C)c2)cc1
inactive: [1] 102% | [2] 94.3% | [3] 102% | [4] 107% | [5] 109% | [6] 105% | [7] 110% | [8] 105% | [9] 100% | [10] 109% | [11] 109% | [12] 102% | [13] 96.6% | [14] 107% | [15] 107% | [16] 99.4% | [17] 98.4% | [18] 99.7% | [19] 98.2% | [20] 103%

CCN(CC)c1ccc(C2CC(c3cc(OC)c(OC)c(OC)c3)=NN2)cc1 (stereo not given)
active: [5] 2.68% | [6] -13.6% | [7] -9.2% | [10] -25.7% | [11] -36.1% | [12] 5.52% | [15] -20.9% | [18] -43.1% | [20] 5.55%
inactive: [1] 32.3% | [2] 67.9% | [3] 41.5% | [4] 34.7% | [8] 13.7% | [9] 23.5% | [13] 108% | [14] 31.7% | [16] 28.1% | [17] 33.9% | [19] 30.8%

CCCCC(=O)Nc1nc2ccc(SCCC)cc2s1
inactive: [1] 68.5% | [2] 49.7% | [3] 82.4% | [4] 51.8% | [5] 32% | [6] 20.8% | [7] 28.8% | [8] 35.8% | [9] 65% | [10] 51.6% | [11] 67.4% | [12] 16.5% | [13] 50% | [14] 51.9% | [15] 45.9% | [16] 61.6% | [17] 45.1% | [18] 50.5% | [19] 66.8% | [20] 37.3%

C[C@]12CC[C@@H]3c4ccc(O)c(N)c4CC[C@H]3[C@@H]1CC[C@@H]2O
inactive: [1] 101% | [2] 112% | [3] 114% | [4] 143% | [5] 102% | [6] 140% | [7] 82.6% | [8] 99.9% | [9] 118% | [10] 123% | [11] 110% | [12] 79.8% | [13] 129% | [14] 115% | [15] 116% | [16] 98.9% | [17] 108% | [18] 106% | [19] 82.5% | [20] 100%

Cn1c2ccccc2c2ssc(=S)c21
inactive: [1] 92.4% | [2] 105% | [3] 89.9% | [4] 110% | [5] 106% | [6] 88.6% | [7] 85.7% | [8] 99.7% | [9] 98.5% | [10] 116% | [11] 116% | [12] 82.9% | [13] 81.9% | [14] 99.9% | [15] 108% | [16] 103% | [17] 97.3% | [18] 97.5% | [19] 98.8% | [20] 89.3%

COc1ccc(N)c(S)c1
inactive: [1] 92.3% | [2] 92.8% | [3] 106% | [4] 90.5% | [5] 106% | [6] 88.4% | [7] 84.5% | [8] 77.1% | [9] 107% | [10] 84.5% | [11] 102% | [12] 97.4% | [13] 101% | [14] 86.7% | [15] 111% | [16] 105% | [17] 100% | [18] 101% | [19] 80.5% | [20] 101%
